We go through five compounds from PubChem BioAssay.

Assay [1] deals with Wnt5a (protein binding on small-molecule microarray). Put plainly: Wnt5a binders on small-molecule microarray, primary screen, biophysical, 635/667 nm fluorescence (AID 1142).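 Note: fluorescence read at 667 nm with signal to noise per printed feature.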 The following applies: 635 nm fluorescence, higher = more signal.
Assay [2] can be described thus: cell viability in Huh7 cells, primary screen, cytotoxicity control for HCV replication inhibitor project, CellTiter-Glo luminescence, basal, 48 h (AID 1143).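 Note: Huh7 hepatoma cells carrying a hepatitis C replication reporter with no stimulus; test concentration not given here.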 The following applies: Huh7 HCV replicon, higher = more signal, called active from +8 up or from −8 down.
The nature of assay [3]: P. aeruginosa biofilm formation inhibitors, primary screen, PAO1 strain, BacTiter-Glo luminescence, LB-PBS (AID 1144). The following applies: 12 h, higher = more signal.
A short description of assay [4]: CREB reporter modulators without forskolin, primary screen, cell-based, PC12, CRE-LacZ reporter, unstimulated (AID 1145). Conditions: no forskolin, luminescence, 4.5 h, higher = more signal, called active from +8 up or from −8 down.
Assay [5] in a line: CREB reporter modulators under forskolin, primary screen, cell-based, PC12, CRE-LacZ reporter, forskolin-stimulated (AID 1146).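 Note: PC12 cells with 6xCRE LacZ reporter stimulated by forskolin 10 µM; beta-galactosidase reporter signal reflecting CREB driven transcription.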 The following applies: luminescence, 4.5 h, higher = more signal, called active from +8 up or from −8 down.
Assay [6] has as its target Streptavidin (Streptomyces avidinii) (UniProt P22629). The assay can be described thus: streptavidin binders on small-molecule microarray, primary screen, artefact control for SMM compound annotation, biophysical, 635/667 nm fluorescence (AID 1147).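 Note: signal reflects streptavidin binding to arrayed compounds as a control protein.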 The following applies: streptavidin binding, higher = more signal.
Assay [7] in a line: small-molecule binders of probe aInhba, primary screen, biochemical, small-molecule microarray, 635/667 nm fluorescence (AID 1148).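 Note: score merges 667nm spot fluorescence with signal-to-noise for antibody binding to printed compounds.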 Conditions: higher = more signal.
Assay [8] concerns the target Torsin-1A (Homo sapiens) (UniProt O14656). Put plainly: torsin A binders from cell lysate, primary screen, small-molecule microarray, wild-type, 635/667 nm (AID 1149). Conditions: COS7 hTOR1A-WT lysate, 635 nm fluorescence, higher = more signal.
Assay [9] shares this target. The assay can be described thus: small-molecule binders of mutant TOR1A in lysate, primary screen, cell lysate, small-molecule microarray, COS7 lysate, 635/667 nm fluorescence (AID 1150).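 Note: score pools 667 nm emission and signal to noise measuring lysate protein binding.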 The following applies: COS7 hTOR1A mutant lysate, 635 nm fluorescence, higher = more signal.
The test system of assay [10] is Sonic hedgehog protein (Shh). Put plainly: small-molecule binders of Shh protein, primary screen, biochemical, small-molecule microarray, 635/667 nm fluorescence (AID 1151).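 Note: Shh protein binding to compounds spotted on small-molecule microarray slides; score combines spot fluorescence intensity with signal-to-noise across triplicate slides.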 The following applies: small-molecule microarray binding, 635 nm fluorescence; higher = more signal.
Assay [11] can be described thus: E. coli DRC41 culture turbidity changes, primary screen, E. coli filamentation inducer project, strain DRC41, OD650, 48 h (AID 1152).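 Note: E. coli MC1000 strain DRC41 lacking acrAB efflux pump and sulA.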 The following applies: E. coli DRC41 (acrAB sulA), higher = more signal, called active from +8 up or from −8 down.
The nature of assay [12]: small-molecule binders of probe aLefty1, primary screen, biochemical, small-molecule microarray, 635/667 nm fluorescence (AID 1153).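 Note: score merges spot fluorescence with signal-to-noise ratio from the scanned slide images.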 Conditions: higher = more signal.
Assay [13] can be described thus: PSAC antagonists in infected red cells, primary screen, cell-based, P. falciparum Indochina, OD700, 1 h (AID 1154). Conditions: P. falciparum Indochina infected RBC osmotic lysis, higher = more signal, called active from +8 up or from −8 down.
Assay [14] can be described thus: PSAC antagonists in infected red cells, primary screen, cell-based, P. falciparum Indochina, OD700, 2 h (AID 1155).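 Note: lysis reports solute entry through the parasite surface anion channel PSAC; channel blockers reduce lysis of infected cells.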 The following applies: P. falciparum Indochina infected erythrocytes, osmotic lysis OD700; higher = more signal, called active from +8 up or from −8 down.
Assay [15] can be described thus: osmotic lysis modulators in infected erythrocytes, primary screen, PSAC antagonist project, cell-based, P. falciparum Indochina, OD700, 3 h (AID 1156). Conditions: higher = more signal, called active from +8 up or from −8 down.
Assay [16] can be described thus: PSAC antagonists in infected red cells, primary screen, cell-based, P. falciparum Indochina, OD700, 18 h (AID 1157). The following applies: P. falciparum Indochina infected erythrocytes, osmotic lysis OD700, 18 h; higher = more signal, called active from +8 up or from −8 down.
The nature of assay [17]: modulators of S6 phosphorylation in cells, primary screen, cell-based, A549, cytoblot, luminescence, serum-stimulated (AID 1158).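 Note: serum-stimulated A549 lung adenocarcinoma cells; signal is phosphorylated S6 detected by cytoblot immunostaining with HRP secondary.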 Conditions: A549 phospho-S6 cytoblot, 5 h, higher = more signal.
Assay [18] addresses NADPH oxidase 2 (Homo sapiens) (UniProt P04839). The assay can be described thus: NOX2-dependent H2O2 signal modulators, primary screen, NOX inhibitor project, cell-based, HEK293-NOX2, PMA-stimulated, Amplex Red fluorescence (AID 1159). Note: test concentration not given here. Conditions: 45 min, higher = more signal, called active from +8 up or from −8 down.
Assay [19] addresses NADPH oxidase 4 (Homo sapiens) (UniProt Q9NPH5). Put plainly: NOX4-dependent H2O2 signal modulators, primary screen, NOX inhibitor project, cell-based, HEK293-NOX4, tetracycline-induced, Amplex Red fluorescence (AID 1160). Conditions: 45 min, higher = more signal, called active from +8 up or from −8 down.
The target in assay [20] is NADPH oxidase 5 (Homo sapiens) (UniProt Q96PH1). The assay can be described thus: NOX5-dependent H2O2 signal modulators, primary screen, NOX inhibitor project, cell-based, HEK293-NOX5, Amplex Red fluorescence (AID 1161). The following applies: HEK293-NOX5, ionomycin, 45 min, higher = more signal.

Calls of active or inactive are those of the source. Unless noted, the rule behind the calls is not given here.

Torsin-1A (Homo sapiens), sequence (O14656 whole entry, looked up): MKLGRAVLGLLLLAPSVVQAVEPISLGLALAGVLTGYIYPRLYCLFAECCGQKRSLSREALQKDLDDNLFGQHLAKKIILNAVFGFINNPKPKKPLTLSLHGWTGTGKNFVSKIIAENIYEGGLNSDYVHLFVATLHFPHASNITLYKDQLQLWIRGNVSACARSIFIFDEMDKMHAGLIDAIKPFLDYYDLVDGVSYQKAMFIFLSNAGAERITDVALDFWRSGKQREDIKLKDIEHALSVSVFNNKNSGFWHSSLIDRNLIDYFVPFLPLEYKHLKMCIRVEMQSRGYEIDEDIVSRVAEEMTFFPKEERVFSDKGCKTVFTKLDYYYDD
Streptavidin (Streptomyces avidinii), sequence (P22629 whole entry, looked up): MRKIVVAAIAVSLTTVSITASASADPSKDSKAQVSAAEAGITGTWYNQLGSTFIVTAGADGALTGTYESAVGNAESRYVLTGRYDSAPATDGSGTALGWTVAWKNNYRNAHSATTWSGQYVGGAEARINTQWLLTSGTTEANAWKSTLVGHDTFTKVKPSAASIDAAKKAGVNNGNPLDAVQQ
NADPH oxidase 2 (Homo sapiens), sequence (P04839 whole entry, looked up): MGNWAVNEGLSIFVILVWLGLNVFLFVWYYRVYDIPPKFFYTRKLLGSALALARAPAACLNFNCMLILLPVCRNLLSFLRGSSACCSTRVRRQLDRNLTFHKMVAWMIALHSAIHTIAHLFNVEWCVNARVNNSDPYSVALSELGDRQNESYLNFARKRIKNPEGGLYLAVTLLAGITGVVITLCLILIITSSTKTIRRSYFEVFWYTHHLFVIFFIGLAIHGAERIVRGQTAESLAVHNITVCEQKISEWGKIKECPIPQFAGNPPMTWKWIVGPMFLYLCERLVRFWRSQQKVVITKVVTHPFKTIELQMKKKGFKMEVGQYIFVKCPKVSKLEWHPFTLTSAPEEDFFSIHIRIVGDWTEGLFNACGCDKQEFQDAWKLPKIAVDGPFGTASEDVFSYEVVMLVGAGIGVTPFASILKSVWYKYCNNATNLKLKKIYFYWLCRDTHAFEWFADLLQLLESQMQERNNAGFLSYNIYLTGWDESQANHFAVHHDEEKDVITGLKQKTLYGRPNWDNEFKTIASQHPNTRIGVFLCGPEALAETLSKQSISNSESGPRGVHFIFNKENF
NADPH oxidase 4 (Homo sapiens), sequence (Q9NPH5 whole entry, looked up): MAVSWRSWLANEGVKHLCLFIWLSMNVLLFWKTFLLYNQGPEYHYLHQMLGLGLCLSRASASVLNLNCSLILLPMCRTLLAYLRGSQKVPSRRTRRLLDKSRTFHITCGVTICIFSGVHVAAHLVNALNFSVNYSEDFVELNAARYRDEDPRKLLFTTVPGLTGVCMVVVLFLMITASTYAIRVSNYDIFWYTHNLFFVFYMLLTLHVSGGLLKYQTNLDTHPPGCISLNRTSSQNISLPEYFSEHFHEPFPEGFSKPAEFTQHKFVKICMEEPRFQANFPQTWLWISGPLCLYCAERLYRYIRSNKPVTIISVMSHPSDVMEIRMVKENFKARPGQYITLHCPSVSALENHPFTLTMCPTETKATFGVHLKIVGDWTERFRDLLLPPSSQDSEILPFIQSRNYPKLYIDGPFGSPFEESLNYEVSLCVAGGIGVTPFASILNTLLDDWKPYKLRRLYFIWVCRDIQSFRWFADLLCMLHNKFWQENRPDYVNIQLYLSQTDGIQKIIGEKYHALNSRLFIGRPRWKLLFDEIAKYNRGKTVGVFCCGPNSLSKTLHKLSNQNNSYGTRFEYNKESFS
NADPH oxidase 5 (Homo sapiens), sequence (Q96PH1 whole entry, looked up): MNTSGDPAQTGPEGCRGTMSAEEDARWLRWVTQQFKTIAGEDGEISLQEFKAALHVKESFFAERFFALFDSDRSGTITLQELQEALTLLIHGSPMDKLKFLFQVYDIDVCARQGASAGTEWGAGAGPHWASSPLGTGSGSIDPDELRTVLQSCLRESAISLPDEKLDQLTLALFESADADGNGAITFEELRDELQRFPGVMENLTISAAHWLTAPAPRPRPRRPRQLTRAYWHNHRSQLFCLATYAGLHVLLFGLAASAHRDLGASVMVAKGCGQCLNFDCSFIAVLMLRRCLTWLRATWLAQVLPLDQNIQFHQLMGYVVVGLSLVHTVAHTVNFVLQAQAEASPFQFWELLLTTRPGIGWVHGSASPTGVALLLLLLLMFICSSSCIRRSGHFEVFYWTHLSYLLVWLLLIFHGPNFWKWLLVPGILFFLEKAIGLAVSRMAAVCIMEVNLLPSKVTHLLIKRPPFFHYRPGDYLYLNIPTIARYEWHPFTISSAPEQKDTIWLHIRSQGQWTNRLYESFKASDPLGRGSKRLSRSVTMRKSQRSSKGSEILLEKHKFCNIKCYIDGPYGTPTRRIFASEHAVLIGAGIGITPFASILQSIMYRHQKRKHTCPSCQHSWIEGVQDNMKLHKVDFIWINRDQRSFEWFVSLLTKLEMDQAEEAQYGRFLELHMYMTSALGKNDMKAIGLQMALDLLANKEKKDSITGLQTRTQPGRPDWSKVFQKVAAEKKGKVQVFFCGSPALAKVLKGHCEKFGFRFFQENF

With `CC(C)C(=C=CC[C@H](O)c1cccc(OCCO)c1)C[C@H](O)c1ccccn1`, the composite z-score is -0.103 in assay [1]; -0.502 in [6]; -0.0986 in [7]; -0.256 in assay [8]; 0.0951 in assay [9]; 1.45 in assay [10]. Moreover, the composite z-score in assay [12] came out at 0.21. Besides, the z-score in assay [2] is -0.667 (inactive); in assay [3], -1.06 (inactive); in assay [4], 2.25 (inactive); in [5], 0.42 (inactive); in [11], 1.21 (inactive); in assay [13] it was 7.72 (inactive). For the same compound, the z-score in assay [14] is 0.631 (inactive); in [15], 1.96 (inactive); in assay [16] it was 0.626 (inactive); in assay [17], 0.468; in assay [18] it was -1.57 (inactive); in [19], 0.362 (inactive). The same compound showed a z-score in assay [20] of -1.13.

On to `COC(=O)C1=CC(CCCO)=CC(c2ccc(CN3CCCC3)cc2)N(C)C=C1C(=O)OC` (stereo not given), for which the composite z-score in assay [1] was 0.408; in [6] it was 0.532; in assay [7], 0.0658; in assay [8], -1.01; in assay [9] it was -0.418; in assay [10], -0.284. The composite z-score in assay [12] was found to be 0.212. Moreover, the z-score in [2] was 0.209 (inactive); in assay [3], 0.0505 (inactive); in [4], -0.464 (inactive); in assay [5] it was -0.0736 (inactive); in [11] it was 0.265 (inactive); in [13] it was 1.77 (inactive). Further, the z-score in assay [14] was 0.422 (inactive); in assay [15] it was 0.587 (inactive); in assay [16], 0.155 (inactive); in assay [17], -0.387; in [18], 0.452 (inactive); in assay [19] it was 0.225 (inactive). Besides, the z-score in assay [20] stood at 0.463.

For `CN(C)CCCCNC(=O)[C@H]1C[C@H]2C(=O)N[C@@H](CCCCN(C)C)C(=O)N2[C@H]1c1ccc(O)cc1`, the composite z-score is 0.215 in [1]; 0.165 in assay [6]; -0.206 in assay [7]; 0.464 in [8]; 0.282 in assay [9]; 1.29 in assay [10]. In [12], the composite z-score is -0.299. Besides, the z-score in assay [2] was -1.14 (inactive); in assay [3], -0.889 (inactive); in assay [4] it was -1.61 (inactive); in assay [5], -0.252 (inactive); in assay [11] it was 2.41 (inactive); in [13], -0.418 (inactive). Besides, the z-score in assay [14] is -0.546 (inactive); in [15] it was 0.589 (inactive); in assay [16], -1.34 (inactive); in assay [17], 0.859; in [18], 0.109 (inactive); in assay [19], 0.504 (inactive). This compound also registered a z-score in [20] of 0.875.

Consider `COCCOC(=O)N1C(=O)[C@@]2(c3cc(C#CCNC(N)=O)ccc31)[C@H](C(=O)N1CCN(c3ncccn3)CC1)[C@H]1C(=O)O[C@H](c3ccccc3)[C@H](c3ccccc3)N1[C@@H]2c1ccc(O)cc1`, for which the composite z-score is -0.546 in assay [1]; -1.21 in assay [6]; -0.4 in assay [7]; -0.827 in assay [8]; -0.859 in assay [9]; -0.448 in assay [10]. The composite z-score in [12] was -0.514. Moreover, the z-score in assay [2] is -0.375 (inactive); in assay [3], -1.09 (inactive); in assay [4], 0.484 (inactive); in assay [5], -0.26 (inactive); in assay [11], 0.03 (inactive); in [13] it was 1.35 (inactive). Besides, the z-score in [14] is -0.136 (inactive); in [15], 0.889 (inactive); in [16], 0.539 (inactive); in [17] it was -0.285; in assay [18] it was 0.806 (inactive); in assay [19], 0.432 (inactive). Moreover, the z-score in [20] came to 0.31.

As for `CCCCC=C[C@@H](NC(=O)C(C)(C)C)c1ccccc1`, the composite z-score in assay [1] was 0.5; in assay [6] it was 0.761; in assay [7], 0.353; in assay [8], 0.226; in assay [9] it was 0.487; in assay [10], -0.0371. In addition, the composite z-score in [12] was found to be 0.181. Also, the z-score in assay [2] was -2.89 (inactive); in assay [3], 0.124 (inactive); in [4] it was -0.185 (inactive); in [5] it was 1.67 (inactive); in [11] it was -2.16 (inactive); in [13] it was 2.28 (inactive). The z-score in assay [14] is 1.43 (inactive); in assay [15] it was -1.46 (inactive); in assay [16], 1.45 (inactive); in assay [17], -0.553; in assay [18], -0.312 (inactive); in assay [19], -2.16 (inactive). In [20], this compound gave a z-score of 1.63.
